Our source for the binding signal values is paper PMC7862700, “An all-to-all approach to the identification of sequence-specific readers for epigenetic DNA modifications on cytosine”.

Holding throughout (test): DAPPL (digital affinity profiling via proximity ligation, sequencing); 10 mM Tris-HCl pH 7.5, 50 mM NaCl, 1 mM DTT, 4% glycerol, room temperature, 30 min; GST-TFs on glutathione beads, 16-mer random dsDNA library, 0.1% formaldehyde crosslink after washing; high values mean tight binding
Settings in all cases: protein: recombinant; tags: N-terminal GST; dsDNA, one strand shown

In one assay the target is T1, GABPA (Homo sapiens, UniProt Q06546 1-454).
T1 sequence: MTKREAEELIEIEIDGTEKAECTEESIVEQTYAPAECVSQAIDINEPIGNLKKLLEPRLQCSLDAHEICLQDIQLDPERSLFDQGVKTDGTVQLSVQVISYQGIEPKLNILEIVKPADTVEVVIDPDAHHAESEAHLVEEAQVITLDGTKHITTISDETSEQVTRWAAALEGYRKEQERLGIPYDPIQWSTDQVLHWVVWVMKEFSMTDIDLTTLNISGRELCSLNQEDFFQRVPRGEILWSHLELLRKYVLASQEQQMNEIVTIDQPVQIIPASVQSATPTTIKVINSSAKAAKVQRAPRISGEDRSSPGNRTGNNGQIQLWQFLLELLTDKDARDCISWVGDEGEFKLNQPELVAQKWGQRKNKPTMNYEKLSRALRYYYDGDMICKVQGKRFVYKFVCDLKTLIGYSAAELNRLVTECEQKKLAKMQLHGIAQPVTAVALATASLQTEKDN
Put shortly:
(§1)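 Each value of binding signal is a hexamer's read frequency for a factor divided by the same hexamer's frequency in the tag-only sample. Barcoded, bead-captured GST fusions of human transcription factors made in yeast were pooled with that sample and incubated with 200 nmole of a random double-stranded 16-mer DNA library in Tris/NaCl/DTT/glycerol buffer at room temperature for 30 min. Washing, 0.1% formaldehyde crosslinking, proximity ligation, PCR and Illumina NextSeq500 sequencing followed.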

Another assay concerns the target T2, ERG (Homo sapiens, UniProt P11308 1-479).
T2 sequence: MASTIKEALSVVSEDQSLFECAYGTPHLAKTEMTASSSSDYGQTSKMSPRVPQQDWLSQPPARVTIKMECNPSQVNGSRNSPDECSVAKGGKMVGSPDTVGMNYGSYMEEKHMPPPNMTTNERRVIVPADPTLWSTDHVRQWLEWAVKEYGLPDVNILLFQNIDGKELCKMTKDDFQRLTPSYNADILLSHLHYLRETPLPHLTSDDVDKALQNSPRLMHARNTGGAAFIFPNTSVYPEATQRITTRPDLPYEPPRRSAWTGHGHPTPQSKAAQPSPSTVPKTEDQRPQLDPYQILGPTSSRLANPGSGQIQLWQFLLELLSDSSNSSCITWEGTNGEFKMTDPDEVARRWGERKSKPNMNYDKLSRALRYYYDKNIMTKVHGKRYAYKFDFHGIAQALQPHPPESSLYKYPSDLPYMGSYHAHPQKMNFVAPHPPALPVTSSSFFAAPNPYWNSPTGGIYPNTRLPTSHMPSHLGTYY
In outline: as §1

Another assay addresses ELF1 (Homo sapiens, UniProt P32519 1-619). Put shortly:
as §1

In another assay the target is T3, EHF (Homo sapiens, UniProt Q9NZC4 1-300).
T3 sequence: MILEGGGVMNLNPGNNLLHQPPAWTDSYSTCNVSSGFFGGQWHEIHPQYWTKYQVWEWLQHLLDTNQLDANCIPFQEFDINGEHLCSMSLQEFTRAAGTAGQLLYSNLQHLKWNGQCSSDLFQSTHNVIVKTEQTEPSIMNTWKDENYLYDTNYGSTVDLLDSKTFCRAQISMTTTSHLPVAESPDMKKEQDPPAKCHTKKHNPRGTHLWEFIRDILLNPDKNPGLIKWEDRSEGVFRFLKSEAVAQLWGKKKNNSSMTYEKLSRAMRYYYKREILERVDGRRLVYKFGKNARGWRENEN
In outline: as §1

For a further assay, the target named is SPI1 (Homo sapiens, UniProt P17947 1-270). In outline:
as §1

The target in the next assay is SPIB (Homo sapiens, UniProt Q01892 1-262). In outline: as §1
Another assay has as its target T4, SPIC (Homo sapiens, UniProt Q8N5J4 1-248).
T4 sequence: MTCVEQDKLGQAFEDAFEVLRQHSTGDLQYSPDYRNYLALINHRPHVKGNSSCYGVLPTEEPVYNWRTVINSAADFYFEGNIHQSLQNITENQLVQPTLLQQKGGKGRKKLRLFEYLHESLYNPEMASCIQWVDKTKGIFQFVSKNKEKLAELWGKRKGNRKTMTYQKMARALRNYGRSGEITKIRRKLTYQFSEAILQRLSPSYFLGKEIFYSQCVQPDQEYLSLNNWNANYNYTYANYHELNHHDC
Put shortly:
as §1

The next assay addresses ELF4 (Homo sapiens, UniProt Q99607 1-663). In outline:
as §1

Another assay has as its target T5, ELK4 (Homo sapiens, UniProt P28324-2 1-405).
T5 sequence: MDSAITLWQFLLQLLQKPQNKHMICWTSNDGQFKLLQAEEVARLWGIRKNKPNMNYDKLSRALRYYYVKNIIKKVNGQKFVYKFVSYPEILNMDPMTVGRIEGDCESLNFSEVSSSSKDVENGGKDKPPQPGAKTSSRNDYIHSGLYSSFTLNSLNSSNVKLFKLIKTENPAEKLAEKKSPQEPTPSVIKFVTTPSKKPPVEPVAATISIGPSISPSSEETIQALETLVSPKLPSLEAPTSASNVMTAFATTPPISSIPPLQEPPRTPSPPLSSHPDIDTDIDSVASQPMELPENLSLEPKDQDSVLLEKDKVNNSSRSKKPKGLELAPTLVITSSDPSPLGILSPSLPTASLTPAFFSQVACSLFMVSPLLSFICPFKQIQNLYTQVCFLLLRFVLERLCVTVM
Put shortly: as §1

A further assay has as its target T6, ELF3 (Homo sapiens, UniProt P78545 1-371).
T6 sequence: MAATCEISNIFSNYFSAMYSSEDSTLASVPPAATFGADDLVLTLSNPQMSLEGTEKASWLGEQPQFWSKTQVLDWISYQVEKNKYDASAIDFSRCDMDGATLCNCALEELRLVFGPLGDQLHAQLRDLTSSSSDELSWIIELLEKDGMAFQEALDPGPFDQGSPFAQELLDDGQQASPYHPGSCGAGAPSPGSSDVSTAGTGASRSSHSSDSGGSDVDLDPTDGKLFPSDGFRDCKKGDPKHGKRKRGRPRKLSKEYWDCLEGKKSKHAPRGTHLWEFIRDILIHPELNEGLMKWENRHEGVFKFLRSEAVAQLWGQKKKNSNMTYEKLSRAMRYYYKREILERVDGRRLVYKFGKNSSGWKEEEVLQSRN
Put shortly: as §1

A further assay deals with ETV1 (Homo sapiens, UniProt P50549 1-477). In outline: as §1
Another assay deals with T7, ERF (Homo sapiens, UniProt P50548 1-548).
T7 sequence: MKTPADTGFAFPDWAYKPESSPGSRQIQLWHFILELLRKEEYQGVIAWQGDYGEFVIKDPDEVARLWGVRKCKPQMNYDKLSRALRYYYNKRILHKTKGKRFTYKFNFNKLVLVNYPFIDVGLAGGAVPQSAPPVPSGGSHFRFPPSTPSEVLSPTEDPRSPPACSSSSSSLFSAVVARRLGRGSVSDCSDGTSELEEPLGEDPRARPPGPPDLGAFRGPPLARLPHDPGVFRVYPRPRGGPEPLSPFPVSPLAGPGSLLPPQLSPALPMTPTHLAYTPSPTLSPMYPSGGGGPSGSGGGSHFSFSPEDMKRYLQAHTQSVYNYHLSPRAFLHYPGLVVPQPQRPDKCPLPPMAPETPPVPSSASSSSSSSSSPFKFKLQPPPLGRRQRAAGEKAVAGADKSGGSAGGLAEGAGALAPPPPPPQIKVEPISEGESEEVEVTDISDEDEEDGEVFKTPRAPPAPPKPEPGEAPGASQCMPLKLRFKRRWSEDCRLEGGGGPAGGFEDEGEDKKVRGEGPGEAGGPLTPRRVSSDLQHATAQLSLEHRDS
Put shortly:
as §1

In another assay the target is T8, ETV3L (Homo sapiens, UniProt Q6ZN32 1-361).
T8 sequence: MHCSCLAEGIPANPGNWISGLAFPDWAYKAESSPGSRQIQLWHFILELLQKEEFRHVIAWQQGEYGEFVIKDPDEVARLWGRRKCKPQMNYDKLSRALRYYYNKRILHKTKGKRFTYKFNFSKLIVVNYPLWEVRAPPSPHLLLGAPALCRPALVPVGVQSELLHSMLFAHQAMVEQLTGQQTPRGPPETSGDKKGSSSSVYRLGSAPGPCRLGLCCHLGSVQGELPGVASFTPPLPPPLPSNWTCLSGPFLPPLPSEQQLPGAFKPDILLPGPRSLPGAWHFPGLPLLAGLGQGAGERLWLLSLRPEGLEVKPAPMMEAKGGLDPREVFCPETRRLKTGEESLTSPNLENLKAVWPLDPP
Put shortly: as §1

The next assay has as its target T9, ETS2 (Homo sapiens, UniProt P15036 1-469).
T9 sequence: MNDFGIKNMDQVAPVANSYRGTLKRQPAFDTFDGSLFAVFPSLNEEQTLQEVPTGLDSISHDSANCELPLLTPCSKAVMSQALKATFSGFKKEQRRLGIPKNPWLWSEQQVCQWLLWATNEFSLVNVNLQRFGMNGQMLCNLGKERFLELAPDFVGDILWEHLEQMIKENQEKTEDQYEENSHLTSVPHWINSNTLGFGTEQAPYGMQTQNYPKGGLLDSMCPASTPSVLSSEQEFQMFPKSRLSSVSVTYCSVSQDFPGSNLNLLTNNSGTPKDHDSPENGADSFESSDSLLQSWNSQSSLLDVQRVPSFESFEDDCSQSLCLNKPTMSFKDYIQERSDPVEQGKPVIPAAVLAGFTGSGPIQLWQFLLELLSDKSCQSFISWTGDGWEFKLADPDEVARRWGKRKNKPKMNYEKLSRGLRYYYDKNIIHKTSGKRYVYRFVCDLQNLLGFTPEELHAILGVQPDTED
Put shortly:
as §1

The target of another assay is T10, SPDEF (Homo sapiens, UniProt O95238 1-335).
T10 sequence: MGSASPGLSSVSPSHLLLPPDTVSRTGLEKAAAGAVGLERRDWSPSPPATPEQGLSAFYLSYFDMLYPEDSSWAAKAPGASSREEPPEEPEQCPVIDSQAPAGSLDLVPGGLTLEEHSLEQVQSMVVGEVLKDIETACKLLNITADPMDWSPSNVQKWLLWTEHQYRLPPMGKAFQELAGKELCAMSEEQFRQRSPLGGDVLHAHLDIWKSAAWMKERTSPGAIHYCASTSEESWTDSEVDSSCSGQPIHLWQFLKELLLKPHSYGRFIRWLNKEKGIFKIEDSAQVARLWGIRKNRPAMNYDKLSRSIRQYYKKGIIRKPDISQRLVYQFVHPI
Put shortly:
as §1

Another assay has as its target T11, ETV7 (Homo sapiens, UniProt Q9Y603 1-341).
T11 sequence: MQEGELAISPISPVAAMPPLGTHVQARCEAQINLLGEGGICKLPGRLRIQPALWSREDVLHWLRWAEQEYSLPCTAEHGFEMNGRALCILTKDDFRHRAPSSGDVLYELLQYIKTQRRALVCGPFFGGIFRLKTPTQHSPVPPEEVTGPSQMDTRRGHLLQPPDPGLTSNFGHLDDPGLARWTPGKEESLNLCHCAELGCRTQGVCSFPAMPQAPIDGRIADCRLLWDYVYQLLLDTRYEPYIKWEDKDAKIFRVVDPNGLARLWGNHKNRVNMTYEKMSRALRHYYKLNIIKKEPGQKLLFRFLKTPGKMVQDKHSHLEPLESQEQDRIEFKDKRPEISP
Put shortly:
as §1

For the next assay, the target named is T12, ETV3 (Homo sapiens, UniProt P41162-2 1-143).
T12 sequence: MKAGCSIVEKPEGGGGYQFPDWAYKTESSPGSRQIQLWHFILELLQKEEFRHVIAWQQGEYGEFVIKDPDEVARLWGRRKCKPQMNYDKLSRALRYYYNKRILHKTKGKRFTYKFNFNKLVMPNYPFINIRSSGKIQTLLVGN
In outline:
as §1

The target of the next assay is ETV6 (Homo sapiens, UniProt P41212 1-452). Put shortly:
as §1

Chain of ETV1 (P50549 whole entry): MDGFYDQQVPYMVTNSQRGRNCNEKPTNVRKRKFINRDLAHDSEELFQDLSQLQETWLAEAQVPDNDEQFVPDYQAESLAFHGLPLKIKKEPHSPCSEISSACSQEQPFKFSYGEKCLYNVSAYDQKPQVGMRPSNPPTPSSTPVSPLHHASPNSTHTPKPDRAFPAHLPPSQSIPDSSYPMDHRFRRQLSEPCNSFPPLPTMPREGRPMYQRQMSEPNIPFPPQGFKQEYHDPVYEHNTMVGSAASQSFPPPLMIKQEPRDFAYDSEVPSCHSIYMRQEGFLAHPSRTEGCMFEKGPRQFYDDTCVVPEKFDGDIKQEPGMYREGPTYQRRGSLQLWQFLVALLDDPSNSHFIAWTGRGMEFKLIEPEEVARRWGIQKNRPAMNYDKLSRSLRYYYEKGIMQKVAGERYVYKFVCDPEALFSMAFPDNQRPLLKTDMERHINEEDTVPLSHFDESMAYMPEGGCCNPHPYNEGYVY
Chain of ETV6 (P41212 whole entry): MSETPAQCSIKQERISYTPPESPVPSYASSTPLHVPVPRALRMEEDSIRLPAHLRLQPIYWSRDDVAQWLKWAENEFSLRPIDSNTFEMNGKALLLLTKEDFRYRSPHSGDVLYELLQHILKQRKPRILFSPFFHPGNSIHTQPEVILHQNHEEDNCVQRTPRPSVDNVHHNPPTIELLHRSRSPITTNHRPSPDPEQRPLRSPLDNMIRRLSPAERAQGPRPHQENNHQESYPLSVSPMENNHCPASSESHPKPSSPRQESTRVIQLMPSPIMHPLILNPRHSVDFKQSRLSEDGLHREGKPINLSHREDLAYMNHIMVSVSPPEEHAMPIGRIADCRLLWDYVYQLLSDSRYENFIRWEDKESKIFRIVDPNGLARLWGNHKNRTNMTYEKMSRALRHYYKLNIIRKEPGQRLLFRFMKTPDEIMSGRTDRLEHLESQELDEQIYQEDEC
Chain of ELF1 (P32519 whole entry): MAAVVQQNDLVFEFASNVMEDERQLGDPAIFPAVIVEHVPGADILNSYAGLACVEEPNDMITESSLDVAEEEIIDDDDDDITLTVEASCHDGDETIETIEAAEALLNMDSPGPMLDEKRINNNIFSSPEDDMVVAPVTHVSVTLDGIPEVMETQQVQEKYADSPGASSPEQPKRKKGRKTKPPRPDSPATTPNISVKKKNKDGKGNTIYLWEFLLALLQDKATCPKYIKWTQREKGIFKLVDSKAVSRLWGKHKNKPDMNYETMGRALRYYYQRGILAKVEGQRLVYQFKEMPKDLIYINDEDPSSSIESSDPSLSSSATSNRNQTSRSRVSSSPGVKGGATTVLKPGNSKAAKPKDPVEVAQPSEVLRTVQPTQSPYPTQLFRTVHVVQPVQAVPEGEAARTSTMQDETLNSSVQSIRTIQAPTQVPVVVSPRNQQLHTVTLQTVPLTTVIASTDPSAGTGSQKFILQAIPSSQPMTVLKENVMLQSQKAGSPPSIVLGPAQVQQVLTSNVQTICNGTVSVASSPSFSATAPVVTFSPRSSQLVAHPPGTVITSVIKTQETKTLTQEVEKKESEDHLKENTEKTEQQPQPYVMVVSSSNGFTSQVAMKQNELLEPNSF
Chain of SPIB (Q01892 whole entry): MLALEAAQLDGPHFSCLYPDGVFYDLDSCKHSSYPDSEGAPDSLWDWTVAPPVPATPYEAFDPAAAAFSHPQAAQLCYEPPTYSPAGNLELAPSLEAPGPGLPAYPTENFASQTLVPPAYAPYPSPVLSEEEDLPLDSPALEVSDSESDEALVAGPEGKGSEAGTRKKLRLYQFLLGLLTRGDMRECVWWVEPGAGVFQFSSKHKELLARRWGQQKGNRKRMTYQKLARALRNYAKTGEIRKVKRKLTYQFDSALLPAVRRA
Chain of ELF4 (Q99607 whole entry): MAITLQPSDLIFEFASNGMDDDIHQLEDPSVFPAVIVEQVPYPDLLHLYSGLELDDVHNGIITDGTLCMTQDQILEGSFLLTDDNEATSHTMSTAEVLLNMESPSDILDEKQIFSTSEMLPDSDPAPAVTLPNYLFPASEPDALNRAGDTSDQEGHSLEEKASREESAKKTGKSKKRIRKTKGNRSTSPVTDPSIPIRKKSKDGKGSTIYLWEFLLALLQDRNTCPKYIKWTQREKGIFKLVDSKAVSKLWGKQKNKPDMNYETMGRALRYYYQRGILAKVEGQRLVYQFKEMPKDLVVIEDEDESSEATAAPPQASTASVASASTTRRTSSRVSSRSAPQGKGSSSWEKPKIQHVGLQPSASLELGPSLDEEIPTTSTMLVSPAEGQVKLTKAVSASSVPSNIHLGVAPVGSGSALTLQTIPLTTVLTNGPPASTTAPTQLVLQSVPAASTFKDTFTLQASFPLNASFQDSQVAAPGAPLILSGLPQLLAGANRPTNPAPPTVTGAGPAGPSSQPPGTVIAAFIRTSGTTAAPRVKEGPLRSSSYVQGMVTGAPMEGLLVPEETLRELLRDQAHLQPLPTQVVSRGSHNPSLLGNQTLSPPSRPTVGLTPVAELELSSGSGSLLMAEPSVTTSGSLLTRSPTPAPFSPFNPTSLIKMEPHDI

For the sequence TTGCCA, the binding signal is 1.13 fold enrichment (6-mer frequency, TF over GST control) in the assay with GABPA; 1.08 fold enrichment (6-mer frequency, TF over GST control) in the assay with ERG; 1.03 fold enrichment (6-mer frequency, TF over GST control) with ELF1; 1.12 fold enrichment (6-mer frequency, TF over GST control) in the assay with EHF; 1.07 fold enrichment (6-mer frequency, TF over GST control) with SPI1; 1.02 fold enrichment (6-mer frequency, TF over GST control) in the assay with SPIB. The binding signal is 1.16 fold enrichment (6-mer frequency, TF over GST control) with SPIC; 1.07 fold enrichment (6-mer frequency, TF over GST control) with ELF4; 1.15 fold enrichment (6-mer frequency, TF over GST control) with ELK4; 1.17 fold enrichment (6-mer frequency, TF over GST control) with ELF3; 1.06 fold enrichment (6-mer frequency, TF over GST control) with ETV1; 1.23 fold enrichment (6-mer frequency, TF over GST control) with ERF. For the same sequence, the binding signal with ETV3L was 1 fold enrichment (6-mer frequency, TF over GST control); with ETS2 it was 1.05 fold enrichment (6-mer frequency, TF over GST control); with SPDEF, 1.14 fold enrichment (6-mer frequency, TF over GST control); with ETV7 it was 1.03 fold enrichment (6-mer frequency, TF over GST control); with ETV3, 1.12 fold enrichment (6-mer frequency, TF over GST control); in the assay with ETV6, 1.06 fold enrichment (6-mer frequency, TF over GST control).
